The results in this text go back to PubChem BioAssay (NCI).

The nature of assay [1]: NCI Yeast Anticancer Drug Screen. Data for the rad50 strain (AID 155).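 Also: 0% = growth of vehicle-only cultures of the same strain.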 The conditions noted are these: S. cerevisiae rad50 strain growth inhibition; at 50.0 µM; stronger effect = higher value. In a few lines:
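Compounds were tested on a yeast strain with an engineered DNA damage repair alteration; the reported value is growth inhibition normalised to vehicle treatment.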

Assay [2] can be described thus: NCI Yeast Anticancer Drug Screen. Data for the mec2-1 strain (AID 157). To be noted: S. cerevisiae mec2-1 strain, at 50.0 µM, stronger effect = higher value. The gist of the method: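 Mutant yeast (mec2-1) grown with compound; growth inhibition relative to vehicle control reported.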
The nature of assay [3]: NCI Yeast Anticancer Drug Screen. Data for the sgs1 mgt1 strain (AID 161).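 Also: 0% = growth of cultures given vehicle only.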 The conditions noted are these: S. cerevisiae sgs1 mgt1 strain, at 50.0 µM, stronger effect = higher value. The gist of the method:
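This yeast growth screen uses a strain with defined DNA-repair lesions; compound-treated growth is compared with vehicle-treated growth.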

Assay [4] is described as follows: NCI Yeast Anticancer Drug Screen. Data for the cln2 rad14 strain (AID 165).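 Also: 0% = growth equal to vehicle treated cultures.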 To be noted: S. cerevisiae cln2 rad14 strain, at 50.0 µM, stronger effect = higher value. In a few lines:
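Readout is yeast growth inhibition versus vehicle-treated controls, using a strain with cln2 and rad14 alterations exposed to compound.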

A short description of assay [5]: NCI Yeast Anticancer Drug Screen. Data for the bub3 strain (AID 167). The conditions noted are these: S. cerevisiae bub3 mutant strain, at 50.0 µM, stronger effect = higher value. In a few lines: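 Growth of a checkpoint-deficient yeast mutant is measured after compound exposure. Values represent inhibition relative to vehicle.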
Assay [6] is described as follows: NCI Yeast Anticancer Drug Screen. Data for the mlh1 rad18 strain (AID 175). To be noted: S. cerevisiae mlh1 rad18 strain growth inhibition; at 50.0 µM; stronger effect = higher value. The gist of the method: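 Genetically defined yeast (DNA repair-deficient) exposed to compounds; growth inhibition determined relative to vehicle.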

Compounds without any hit were thinned out: in the full panel of roughly 79,000, 15% have a hit. A number with no mark means an inactive call. Calls of active or inactive are those of the source. Rule as the data show it: active = growth inhibition above about 70%; inactive = the rest.

With `CN(CCO)CCN1c2ccccc2Sc2ccccc21`, the growth inhibition is -12.7% in assay [1]; -26.3% in assay [2]; -10.2% in assay [3]; -13.9% in assay [4]; -5.8% in assay [5]; -0.65% in assay [6].

For `OCC(O)COCC#Cc1ccccc1` (stereo not given), the growth inhibition in assay [1] is 6%; in assay [2] it was 1.85%; in assay [3], 3.1%; in assay [4] it was -60.2%; in assay [5] it was -14.6%; in assay [6], 16.2%.

As for `O=C(O)C(CSC(c1ccccc1)(c1ccccc1)c1ccccc1)Nc1ccccc1[N+](=O)[O-]` (stereo not given), the growth inhibition in assay [1] is 99% (active); in assay [2], 99.2% (active); in assay [3], 99.4% (active); in assay [4], 98% (active); in assay [5], 98.3% (active); in assay [6] it was 99.2% (active).

As for `COC(=O)c1c(C)cc(OC)c(C/C=C(\C)CCCc2coc(C=C(C)C)c2)c1OC`, the growth inhibition in assay [1] was 21%; in assay [2] it was 6.55%; in assay [3], 19%; in assay [4] it was 11.9%; in assay [5] it was 12.4%; in assay [6] it was 25%.

Regarding `COC(OC)c1cccc2c1C1(O)CCC3(CC21)OCCCCO3` (stereo not given), the growth inhibition was -9.35% in assay [1]; -26.4% in assay [2]; -42.5% in assay [3]; -11.6% in assay [4]; -42.9% in assay [5]; -23.1% in assay [6].

`CN(C)c1nc2ccccn2c1C(=O)c1ccccc1`: the growth inhibition is 4.85% in assay [1]; -0.1% in assay [2]; -12.8% in assay [3]; -19.4% in assay [4]; -0.6% in assay [5]; -5.5% in assay [6].

As for `CNC(=O)c1ccccc1N`, the growth inhibition in assay [1] was 1.75%; in assay [2], -6.95%; in assay [3], -11.7%; in assay [4], -84.2%; in assay [5], 1.05%; in assay [6] it was -17.2%.

As for `CCCCCCCCCCCCCCC(CCCCCCCCCCCCCC)c1ccccc1`, the growth inhibition in assay [1] was 38.4%; in assay [2] it was -1.25%; in assay [3], 11.6%; in assay [4] it was -29.4%; in assay [5] it was -2.65%; in assay [6], 12.2%.

For the molecule `CC(C)C(=O)N(C(C)C)C(C)C`, the growth inhibition was 25.2% in assay [1]; 12.5% in assay [2]; 8.5% in assay [3]; -21.6% in assay [4]; -0.55% in assay [5]; 38% in assay [6].

For `Ic1ccc(Nc2ncnc3sc4c(c23)CCCC4)cc1`, the growth inhibition in assay [1] is 24.2%; in assay [2], -14%; in assay [3], -16.9%; in assay [4], 15.8%; in assay [5], 7.25%; in assay [6] it was -7.65%.

As for `COc1ccc(-c2nc(N)nc3c2CN(CCCC(=O)O)C3=O)cc1`, the growth inhibition in assay [1] was -4.65%; in assay [2] it was 30.3%; in assay [3] it was -4.25%; in assay [4], -30.8%; in assay [5] it was 9.3%; in assay [6] it was -10.4%.

`Oc1ccccc1C=Nc1ccc2c(ccc3c4ccccc4ccc23)c1`: the growth inhibition in assay [1] is 51.8%; in assay [2], 39.8%; in assay [3] it was 28%; in assay [4], -6.65%; in assay [5], 48.1%; in assay [6], 39.8%.

On to `O=S(=O)(Nc1cccc(F)c1)c1ccc(F)cc1`, for which the growth inhibition in assay [1] is -12.5%; in assay [2], -10.4%; in assay [3] it was -3.6%; in assay [4], 0.3%; in assay [5] it was -9.95%; in assay [6], 11.6%.

For `O=C1C2C3CCC(O3)C2C(=O)N1Cc1ccccc1CN1C(=O)C2C3CCC(O3)C2C1=O` (stereo not given), the growth inhibition in assay [1] is 82% (active); in assay [2], 95.2% (active); in assay [3] it was 89.2% (active); in assay [4], 98.6% (active); in assay [5], 98.1% (active); in assay [6], 95.8% (active).

For `O=[N+]([O-])c1ccc2oc3cccnc3c2c1`, the growth inhibition is 28.6% in assay [1]; -2.8% in assay [2]; -2.65% in assay [3]; -14.1% in assay [4]; 1.3% in assay [5]; 12.8% in assay [6].

As to `C/C(=C\C(=N\Nc1nc(C)cc(=O)[nH]1)c1ccccc1)c1ccccc1`, the growth inhibition in assay [1] was 12.4%; in assay [2] it was -11.4%; in assay [3], -8.75%; in assay [4], 3.45%; in assay [5], 6.8%; in assay [6], -2.2%.

For the molecule `CCOC(=O)c1sc(SC)nc1NC(=O)c1ccc([N+](=O)[O-])cc1`, the growth inhibition in assay [1] is -13.4%; in assay [2] it was -8.55%; in assay [3], -53%; in assay [4], -1.3%; in assay [5], -20.5%; in assay [6] it was -3.85%.

As for `O=C(OC(=O)c1cccc(Br)c1)c1cccc(Br)c1`, the growth inhibition is 10.2% in assay [1]; -10.5% in assay [2]; 26% in assay [3]; 34.8% in assay [4]; -5.7% in assay [5]; 1% in assay [6].

Turning to `CCC(C)C1NC(=S)N(c2ccccc2)C1=O` (stereo not given), the growth inhibition in assay [1] is -8.65%; in assay [2], 7.05%; in assay [3], -18.1%; in assay [4] it was -0.55%; in assay [5], -9%; in assay [6], -30.4%.

Take `Cc1ccc(S(=O)(=O)C2(NC(=O)c3ccc(Cl)cc3)CC2)cc1`: the growth inhibition was 10.6% in assay [1]; 15.5% in assay [2]; -6.9% in assay [3]; 5.4% in assay [4]; -11.5% in assay [5]; -2.4% in assay [6].
